# Screening results from PubChem BioAssay.
# V-ATPase pH: alters yeast V-ATPase proton transport; S. cerevisiae, pHLuorin cytosolic pH fluorescence; response, % at 10 µM; 0.37% of 350,000 active; AID 504577; in the data active means response mostly above about 7.3%, no sharp cut-off; inactive means mostly below about 5.4%; further: actives read high
# NALP3 yeast inh: blocks the NALP3 inflammasome reconstituted in yeast | Yeast reconstituted NLRP3/ASC/caspase-1, beta-gal luminescence, 24 h | inhibition, % at 10 µM | 0.39% of 330,000 active | AID 2825;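 active means inhibition of 50% or more; inactive means inhibition below 50%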;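 further: plate controls were induced DMSO wells for no effect and uninduced yeast grown without galactose for full effect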
# NALP1 yeast inh: blocks the NALP1 inflammasome reconstituted in yeast. 0.61% of 280,000 active. S. cerevisiae NALP1/ASC/caspase-1 growth, X-gal OD620, 72 h. inhibition, % at 10 µM; in the data active means inhibition mostly above about 24%, no sharp cut-off; inactive means mostly below about 32%
# tim23-1 inh: inhibits growth of tim23-1 mutant yeast; 1.3% of 330,000 active; AID 463212; S. cerevisiae tim23-1 growth, BacTiter-Glo luminescence, 24 h; inhibition, % at 20 µM;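 active means growth inhibition of the mutant yeast at or above 50%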;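 further: temperature-sensitive mutant grown at 25 °C; plate controls were DMSO-treated mutant yeast for no effect and medium wells lacking yeast for full effect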
# tim10-1 inh: growth inhibitors of tim10-1 mutant yeast; S. cerevisiae tim10-1 ts strain growth, BacTiter-Glo, 24 h; inhibition, % at 20 µM; 2.2% of 330,000 active;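 active means inhibition of at least 40%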;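 further: mutant grown at 25 °C; 0% = DMSO wells with yeast and 100% = wells holding no yeast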
# TIM10 inh: TIM10 yeast growth inhibition | 1.4% of 330,000 active | S. cerevisiae TIM10 strain growth, BacTiter-Glo luminescence, 24 h | AID 463195 | inhibition, % at 10 µM;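 active means inhibition of 40% or more at the single tested concentration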;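 further: wild-type TIM10 isogenic control strain grown at permissive 25 °C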
# tim10-1 conf: tim10-1 yeast growth inhibition, confirmed | shares compounds with tim10-1 inh | inhibition, % at 20 µM | S. cerevisiae tim10-1 ts strain growth, BacTiter-Glo, 24 h | 56% of 7,400 active;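 active means inhibition of yeast growth at or above a set limit in either of two repeat tests at 20 µM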;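 further: tim10-1 mutant grown at permissive 25 °C to find synthetic lethal compounds; 0% = DMSO yeast wells and 100% = medium wells without yeast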
# TIM10 conf: confirmation of TIM10 yeast growth inhibitors; shares compounds with TIM10 inh; S. cerevisiae tim10 strain growth, BacTiter-Glo luminescence, 24 h; AID 463215; 63% of 4,600 active; inhibition, % at 10 µM;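 active means inhibition of yeast growth at or above a set limit in either of two replicates at 10 µM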;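 further: this counterscreen used the strain with wild-type TIM10; 0% = yeast with DMSO and 100% = medium wells lacking yeast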
# tim23-1 conf: tim23-1 yeast growth inhibition, confirmed; shares compounds with tim23-1 inh; S. cerevisiae tim23-1 growth, BacTiter-Glo luminescence, 24 h; inhibition, % at 20 µM; 83% of 4,400 active; AID 463218;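 active means inhibition above about 39% in either of two replicate wells at 20 µM, limit read from the data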;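 further: temperature-sensitive tim23-1 mutant grown at 25 °C; 0% = DMSO wells with yeast and 100% = medium wells without yeast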
# * marks the source's active call; other numbers are inactive results; / = no result given. The list is not random: actives were taken first. Their share in the collection is about 4.2%.
SMILES,V-ATPase pH,NALP3 yeast inh,NALP1 yeast inh,tim23-1 inh,tim10-1 inh,TIM10 inh,tim10-1 conf,tim23-1 conf,others
CCOc1ccc(NC(=O)COc2ccc(C(=O)NCCc3ccccc3)cc2)cc1,0,9,21,-15,0,-6,/,/,
O=C(c1ccccc1)c1coc2c1C(=O)c1ccccc1C2=O,1,34,8,66*,81*,73*,76*,79*,TIM10 conf=69*
O=C(O)C12CC3CC(C1)CC(n1cnc(Cl)n1)(C3)C2,-3,14,8,17,17,-9,/,/,
C=C(C)C1CC=C(C)/C(=N/NC(=O)c2ccc(NC(=O)c3cccc(C)c3)cc2)C1 (centres undefined),-2,6,-7,-25,-1,-40,/,/,
O=[N+]([O-])c1ccc(/C=C2\CCC(C3=CCCC3)=C2N2CCOCC2)cc1,1,-16,24,53*,52*,36,61*,52*,
COC(C/C=C/[C@@H](O)[C@@H](C)OCc1ccccc1)OC,-3,0,/,4,4,-7,/,/,
CCOC(=O)c1c(CSc2ccc(C)cc2)oc2ccc(O)cc12,1,28,11,16,40,-10,4,/,
Cc1cc2c(c(C)nn2-c2ccccc2)c(=O)o1,-2,30,-8,8,11,-11,/,/,
COc1ccc(OC)c(C(c2nnnn2C2CCCC2)N2CCc3ccccc3C2)c1 (centres undefined),0,-8,22,52*,42*,36,38*,42*,
CN(/C=C/C(=O)C(F)(F)C(F)(F)F)Cc1ccccc1,6,3,41,16,18,-15,/,/,
CC(C)N1CCc2c(sc(NC(=O)c3cc(-c4cccs4)nc4ccccc34)c2C(N)=O)C1,-1,34,39,44,16,24,/,/,
Cc1ccc(S(=O)(=O)Oc2cccc([N+](=O)[O-])c2)cc1,2,/,/,/,/,/,/,/,
Cc1ccc(C)c2sc(N3CCN(C(=O)c4ccc([N+](=O)[O-])o4)CC3)nc12,-5,35,/,73*,70*,-102,60*,7,
CN(C(=O)c1ccc(NC(=O)Cc2cccc(NC(=O)C3CCN(C(=O)C4CC4)CC3)c2)cc1)C1CC1,0,/,/,/,/,/,/,/,
Cc1n[nH]c(C)c1CCCCOc1ccccc1,-2,20,-2,17,-11,-6,/,/,
Cc1ccc(Nc2ccc([N+](=O)[O-])nc2[N+](=O)[O-])cc1,0,18,40,53*,42*,42*,27,43*,TIM10 conf=25
O=C(Oc1cccc(C(=S)N2CCOCC2)c1)c1ccc([N+](=O)[O-])cc1[N+](=O)[O-],-1,16,0,78*,84*,84*,84*,87*,TIM10 conf=90*
CCOC(=O)CSC1=NC(=O)/C(=C/c2ccc(OC)cc2)S1,2,21,32,90*,40*,59*,70*,39*,TIM10 conf=-6
CNC(=O)/C(C#N)=C/c1cccc(Oc2ccccc2)c1,-2,25,/,91*,87*,78*,90*,80*,TIM10 conf=78*
Cc1oc2c(c1C(=O)NCc1cccnc1)C(=O)c1ccccc1C2=O,/,40,11,83*,83*,94*,82*,72*,TIM10 conf=95*
COc1cccc(-c2nc(NC(C)C)c3ccccc3n2)c1O,-1,7,-11,55*,57*,27,45*,52*,
COc1ccc([N+](=O)[O-])cc1NC(=O)CSCc1cc(C)cc(C)c1,-1,5,34,5,29,31,/,/,
Cc1cccc(N2CCN(C(=O)c3ccc4[nH]c(C)c(C)c4c3)CC2)c1C,0,9,/,29,13,19,/,/,
O=C(/C=C/c1ccc(F)cc1)c1ccccc1Br,-1,15,55*,62*,47*,44*,64*,58*,TIM10 conf=64*
O=[N+]([O-])c1ccc(N2CCc3ccccc3C2)nc1,-19,34,3,63*,66*,34,64*,10,
SMILES,V-ATPase pH,NALP3 yeast inh,NALP1 yeast inh,tim23-1 inh,tim10-1 inh,TIM10 inh,tim10-1 conf,tim23-1 conf,others
CN(C(=O)/C=C/c1ccc([N+](=O)[O-])s1)c1ccccc1,1,44,7,53*,45*,43*,59*,50*,TIM10 conf=49*
Cc1ccc(S(=O)(=O)N2CCN(C(=O)c3cccc(F)c3)CC2)cc1,-1,-2,14,14,16,4,/,/,
O=S(=O)(Nc1ccc(F)cc1Cl)c1ccc(-c2cnc(C3CC3)o2)cc1,-1,19,-11,55*,53*,18,17,49*,
Cc1cc(C)c2cc(CN(CCO)C(=O)Nc3ccc(F)cc3)c(=O)[nH]c2c1,-1,6,2,12,11,12,/,/,
COc1ccc(N=Cc2nc(-c3ccccc3)oc2OC(C)=O)cc1,1,1,14,70*,46*,48*,47*,63*,TIM10 conf=26
O=C(/C=C/c1ccccc1Cl)c1ccc(O)cc1,-2,30,20,63*,40*,38,29,59*,
COc1ccc(C2=CC(c3ccc(OC)c(OC)c3)NC(=S)N2)cc1 (centres undefined),3,-9,7,4,12,7,/,/,
COCCCNC(=O)/C(C#N)=C/c1ccc(OCC(=O)O)c(OC)c1,1,7,14,2,-4,10,/,/,
O=C(Cc1ccccc1)N1CCc2[nH]nc(-c3ccccc3)c2C1,0,22,12,20,0,14,/,/,
COc1ccc2c3n(nc2c1)CCN=C3c1cc(Cl)c(N)c(Cl)c1,-3,10,/,55*,42*,29,18,51*,
CC(=O)Nc1ccc(-c2cn3c(n2)SCC3)cc1,3,-4,17,6,0,-20,/,/,
Cc1nc(NC2=NCN(C3CCCCC3C)CN2)nc2ccccc12 (centres undefined),/,/,34,/,/,/,/,/,
NC(=O)c1cc(-c2csc(-c3cccnc3)n2)ccc1O,4,16,19,-5,-5,9,/,/,
COc1cccc(/C=C2\N=C(SC)SC2=O)c1OC,8,12,-2,18,29,28,/,/,
COc1cccc(/C=C/C(=O)c2cccc([N+](=O)[O-])c2)c1OC,3,-4,4,61*,43*,36,44*,56*,
COc1ccc(OC)c(N(CC(=O)N2CCCC2)S(=O)(=O)c2ccccc2)c1,4,21,10,18,22,4,/,/,
COc1ccc(-c2coc3cc(O)cc(O)c3c2=O)cc1,5,41,30,68*,53*,23,37*,64*,
O=C(Nc1ccc(O)cc1)c1ccccc1OCc1ccccc1,1,28,4,53*,45*,37,30,53*,
